Experimental data published in the supplement of paper PMC12282887.
± gives the standard deviation of the averaged measurements.

Tests used:
Assay in all cases: promoter activity interaction Z-score (Lux/OD deviation from empty-vector control); higher = stronger promoter induction by the compound
[1] = test system: E. coli BW25113 acrABp lux reporter
Outline: (§1)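 Every compound was given at four 1:2 dilutions, in biological duplicates, to E. coli BW25113 carrying low-copy luxCDABE promoter reporters in wild-type or single-gene deletion backgrounds. Growth in 40 µl LB Lennox in 384-well plates at 37°C was followed by OD600 and luminescence readings every 30 min for 12 h, integrated over 0–8 h for wild type and 1–9 h for deletion strains, with wells below 10% of the median growth value excluded. Scores are Z-transformed residuals of growth-normalised luminescence fitted against a control.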

[2] = test system: E. coli BW25113 micFp lux reporter
Outline: as §1

[3] = test system: E. coli BW25113 ompFp lux reporter
Outline: as §1

[4] = test system: E. coli BW25113 robp lux reporter
Outline: as §1

[5] = test system: E. coli BW25113 soxSp lux reporter
Outline: as §1

[6] = test system: E. coli BW25113 tolCp lux reporter
Outline: as §1

[7] = 0.0012 µg/ml, genetic background: wild type
[8] = 0.0012 µg/ml, genetic background: ΔmarA
[9] = 0.0012 µg/ml, genetic background: Δrob
[10] = 0.0012 µg/ml, genetic background: ΔsoxS
[11] = 0.0025 µg/ml, genetic background: wild type
[12] = 0.0025 µg/ml, genetic background: ΔmarA
[13] = 0.0025 µg/ml, genetic background: Δrob
[14] = 0.0025 µg/ml, genetic background: ΔsoxS
[15] = 0.005 µg/ml, genetic background: wild type
[16] = 0.005 µg/ml, genetic background: ΔmarA
[17] = 0.005 µg/ml, genetic background: Δrob
[18] = 0.005 µg/ml, genetic background: ΔsoxS
[19] = 0.0099 µg/ml, genetic background: wild type
[20] = 0.0099 µg/ml, genetic background: ΔmarA
[21] = 0.0099 µg/ml, genetic background: Δrob
[22] = 0.0099 µg/ml, genetic background: ΔsoxS

O=C(O)c1cn(C2CC2)c2cc(N3CCNCC3)c(F)cc2c1=O [Ciprofloxacin]
promoter activity interaction Z-score [1, 7]: -0.0508 ± 0.0034 | promoter activity interaction Z-score [1, 8]: 0.353 ± 0.13 | promoter activity interaction Z-score [1, 9]: 0.173 ± 0.043 | promoter activity interaction Z-score [1, 10]: 0.42 ± 0.15 | promoter activity interaction Z-score [1, 11]: 0.086 ± 0.043 | promoter activity interaction Z-score [1, 12]: 0.398 ± 0.6 | promoter activity interaction Z-score [1, 13]: 0.0723 ± 0.032 | promoter activity interaction Z-score [1, 14]: 0.345 ± 0.36 | promoter activity interaction Z-score [1, 15]: -0.0602 ± 0.085 | promoter activity interaction Z-score [1, 16]: 0.14 ± 0.38 | promoter activity interaction Z-score [1, 17]: -0.262 ± 0.024 | promoter activity interaction Z-score [1, 18]: 0.245 ± 0.15 | promoter activity interaction Z-score [1, 19]: 3.2 ± 0.99 | promoter activity interaction Z-score [2, 7]: -0.234 ± 0.19 | promoter activity interaction Z-score [2, 8]: 0.0327 ± 0.0091 | promoter activity interaction Z-score [2, 9]: -0.0152 ± 0.072 | promoter activity interaction Z-score [2, 10]: 0.0125 ± 0.049 | promoter activity interaction Z-score [2, 11]: -0.177 ± 0.22 | promoter activity interaction Z-score [2, 12]: 0.0702 ± 0.0035 | promoter activity interaction Z-score [2, 13]: 0.0396 ± 0.11 | promoter activity interaction Z-score [2, 14]: 0.236 ± 0.43 | promoter activity interaction Z-score [2, 15]: 0.0988 ± 0.0042 | promoter activity interaction Z-score [2, 16]: 0.222 ± 0.086 | promoter activity interaction Z-score [2, 17]: 0.149 ± 0.08 | promoter activity interaction Z-score [2, 18]: 0.0364 ± 0.036 | promoter activity interaction Z-score [2, 19]: -0.518 ± 0.27 | promoter activity interaction Z-score [2, 20]: -0.126 ± 0.0091 | promoter activity interaction Z-score [2, 21]: -0.163 | promoter activity interaction Z-score [2, 22]: -0.0606 ± 0.43 | promoter activity interaction Z-score [3, 7]: -0.438 ± 0.12 | promoter activity interaction Z-score [3, 8]: -0.0468 ± 0.33 | promoter activity interaction Z-score [3, 9]: -0.155 ± 0.71 | promoter activity interaction Z-score [3, 10]: 0.116 ± 0.044 | promoter activity interaction Z-score [3, 11]: -0.471 ± 0.096 | promoter activity interaction Z-score [3, 12]: -0.00111 ± 0.52 | promoter activity interaction Z-score [3, 13]: -0.691 ± 0.58 | promoter activity interaction Z-score [3, 14]: 0.136 ± 0.14 | promoter activity interaction Z-score [3, 15]: -0.511 ± 0.028 | promoter activity interaction Z-score [3, 16]: -0.0342 ± 0.14 | promoter activity interaction Z-score [3, 17]: -0.495 ± 0.56 | promoter activity interaction Z-score [3, 18]: -0.279 ± 0.43 | promoter activity interaction Z-score [3, 19]: -0.587 ± 0.72 | promoter activity interaction Z-score [4, 7]: 0.0678 ± 0.12 | promoter activity interaction Z-score [4, 8]: 0.253 ± 0.13 | promoter activity interaction Z-score [4, 9]: 0.0957 ± 0.66 | promoter activity interaction Z-score [4, 10]: 1.22 ± 0.77 | promoter activity interaction Z-score [4, 11]: 0.3 ± 0.26 | promoter activity interaction Z-score [4, 12]: -0.0277 ± 0.16 | promoter activity interaction Z-score [4, 13]: 0.0548 ± 0.78 | promoter activity interaction Z-score [4, 14]: 1.24 ± 1.1 | promoter activity interaction Z-score [4, 15]: 0.247 ± 0.46 | promoter activity interaction Z-score [4, 16]: 0.267 ± 0.41 | promoter activity interaction Z-score [4, 17]: -0.0594 ± 0.79 | promoter activity interaction Z-score [4, 18]: 0.171 ± 0.16 | promoter activity interaction Z-score [4, 19]: -0.624 ± 0.76 | promoter activity interaction Z-score [4, 20]: -0.611 | promoter activity interaction Z-score [5, 7]: -0.0335 ± 0.15 | promoter activity interaction Z-score [5, 8]: 0.12 ± 0.047 | promoter activity interaction Z-score [5, 9]: 0.0163 ± 0.22 | promoter activity interaction Z-score [5, 10]: 0.466 ± 0.26 | promoter activity interaction Z-score [5, 11]: -0.17 ± 0.048 | promoter activity interaction Z-score [5, 12]: 0.0948 ± 0.18 | promoter activity interaction Z-score [5, 13]: -0.0974 ± 0.25 | promoter activity interaction Z-score [5, 14]: 0.326 ± 0.014 | promoter activity interaction Z-score [5, 15]: 0.14 ± 0.19 | promoter activity interaction Z-score [5, 16]: 0.125 ± 0.098 | promoter activity interaction Z-score [5, 17]: 0.0524 ± 0.27 | promoter activity interaction Z-score [5, 18]: 0.682 ± 0.7 | promoter activity interaction Z-score [5, 19]: 0.127 ± 0.063 | promoter activity interaction Z-score [5, 20]: 0.0874 ± 0.13 | promoter activity interaction Z-score [5, 21]: -0.378 ± 0.17 | promoter activity interaction Z-score [5, 22]: 3.89 ± 2.3 | promoter activity interaction Z-score [6, 7]: 0.3 ± 0.42 | promoter activity interaction Z-score [6, 8]: 0.215 ± 0.83 | promoter activity interaction Z-score [6, 9]: -0.563 ± 1 | promoter activity interaction Z-score [6, 10]: 0.363 ± 0.45 | promoter activity interaction Z-score [6, 11]: 0.307 ± 0.13 | promoter activity interaction Z-score [6, 12]: -0.633 ± 0.058 | promoter activity interaction Z-score [6, 13]: -0.452 ± 0.41 | promoter activity interaction Z-score [6, 14]: 0.599 ± 0.74 | promoter activity interaction Z-score [6, 15]: 0.224 ± 0.038 | promoter activity interaction Z-score [6, 16]: 0.452 ± 0.24 | promoter activity interaction Z-score [6, 17]: -0.267 ± 1.4 | promoter activity interaction Z-score [6, 18]: 0.965 ± 0.61 | promoter activity interaction Z-score [6, 19]: -0.238 ± 0.84 | promoter activity interaction Z-score [6, 20]: 0.207 ± 0.2 | promoter activity interaction Z-score [6, 21]: -2.22 ± 0.97 | promoter activity interaction Z-score [6, 22]: 1.85 ± 0.19
